Shown are actives, neighbours in structure and some others; about 2.2% of the full set was active somewhere.
BaF3 tox = counter-screen for JAK2V617F inhibitors: parental Ba/F3 viability inhibitors; CellTiter-Glo ATP luminescence; actives 1.1% (n = 220,000); inhibition, % at 5.6 µM;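 active = inhibition above a per-campaign cutoff, the mean inhibition of all tested compounds plus 3 SD, cut at about 27% in these data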;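 note: 0% = DMSO wells and 100% = JAK Inhibitor I control wells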
APP transl inh = APP translation inhibition. SH-SY5Y APP 5'UTR-luciferase reporter, luminescence. inhibition, % at 2 µM. actives 0.82% (n = 190,000). AID 1285;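 active = inhibition above a set limit, derived from the sample mean plus 3 SD, cut at about 45% in these data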
KLF5 inhibitor = suppresses KLF5 promoter-driven expression; AID 1700; actives 0.23% (n = 290,000); DLD-1 KLF5 promoter-luciferase reporter, luminescence; inhibition, % at 5 µM;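 active = inhibition above a per-plate limit of that plate's mean compound inhibition plus 3 SD, cut at about 60% in these data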;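 note: 0% = DMSO wells and 100% = LY294002 at 200 µM; higher means less KLF5 promoter-driven luciferase light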
IEC-6 tox = counter-screen for KLF5 inhibitors: cytotoxicity in IEC-6 cells; IEC-6 cytotoxicity, luminescence viability; inhibition, % at 5 µM; actives 0.78% (n = 290,000); in the data active = inhibition above about 22%;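 note: 0% = plate median of test compound wells and 100% = cytotoxic reference compound wells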
aSyn UTR inh = 5' untranslated region of α-synuclein, MLPCN primary screen; actives 0.82% (n = 300,000); inhibition, % (tested at 7.5 µM); alpha-synuclein 5'UTR reporter, inhibitor activity; in the data active = inhibition above about 60%;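 note: H4 neuroglioblastoma cells stably carrying SNCA 5'UTR luciferase fusion; 0% = DMSO wells and 100% = positive control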
Ba/F3 V617F tox = loss of viability in JAK2V617F-driven Ba/F3 cells; Ba/F3 EpoR-JAK2V617F viability, ATP luminescence; inhibition, % at 5.6 µM; actives 1.1% (n = 220,000);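 active = inhibition above the campaign mean plus 3 SD over all tested compounds, cut at about 24% in these data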;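 note: cytokine-independent growth of Ba/F3 cells driven by EpoR plus mutant JAK2; 0% = DMSO-treated cells and 100% = JAK inhibitor I control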
* = called active by the depositor; . = not tested or not shown.

SMILES	BaF3 tox	APP transl inh	KLF5 inhibitor	IEC-6 tox	aSyn UTR inh	Ba/F3 V617F tox
Cc1cc(C(=O)NCc2cc(F)cc3c2OCOC3)nn1C	-2	.	0	-2	-7	0
O=Cc1s/c(=N\S(=O)(=O)c2ccccc2)n(CCCCl)c1Cl	0	95*	-40	-2	70*	22
Cc1onc(-c2ccccc2)c1C(=O)NC(=S)NNC(=O)c1ccccc1O	84*	-8	22	1	63*	101*
COC(=O)c1c(C)[nH]c(-c2csc(N)n2)c1C	51*	12	-3	2	-6	17
OCCCCNCc1ccc(OCc2ccc(Cl)cc2Cl)cc1	27*	1	-23	9	-2	59*
CCCCNc1oc(-c2ccc(OC)cc2)nc1S(=O)(=O)c1ccccc1	3	-6	-37	4	8	2
COC(=O)c1cn(NC(=O)C2CCC(C)CC2)c(=O)c2ccccc12 (stereo unspecified)	3	-15	24	6	17	4
S=C(Nc1ccccc1)Nc1nc2ccccc2n1CCOc1ccc(Cl)cc1	3	5	-13	6	-19	-3
COc1cc2c(=O)n(-c3ccc(C)cc3)c(=O)n(CC(=O)c3ccc4c(c3)OCO4)c2cc1OC	4	6	-14	0	-44	1
CC(C)(O)C#Cc1ccc(CN2CCC(n3nccc3NC(=O)C3CC3)CC2)cc1	.	.	-26	-6	-4	.
O=C(C[n+]1ccccc1)Nc1ccccc1C(F)(F)F	.	.	-34	1	4	.
CCC(=O)NC(c1ccco1)c1cc(Cl)c2cccnc2c1O (stereo unspecified)	9	-4	13	-5	100*	0
COc1cc(C(=O)Nc2ccc3c(c2)CCN3C(C)=O)cc(OC)c1OC	79*	81*	28	40*	97*	78*
CN1CCN(c2ncnc3c2[nH]c2ccc(F)cc23)CC1	8	-4	-20	4	-7	1
Cc1ccc(N=Nc2c(N)nn(-c3ccccc3)c2N)cc1	35*	-24	-72	25*	-183	47*
CC(=O)N1CCN(C2c3cccc4cccc(c34)C2NS(=O)(=O)c2ccccc2)CC1 (stereo unspecified)	0	-10	-24	3	-25	2
C=CCN(c1ccccc1)S(=O)(=O)c1cccc(C(=O)NNC(=O)c2ccncc2)c1	.	.	.	.	2	.
COc1ccc(OC)c(N/C(C)=C/C(=O)c2ccccc2)c1	-1	-77	-32	-16	-113	-2
COc1ccc(O)c(/C=N/NC(=O)c2c(C)nnn2-c2nonc2N)c1	1	41	-16	4	64*	-2
COc1cc(C2C=C(c3cccs3)Nc3ncnn32)cc(OC)c1OC (stereo unspecified)	6	-13	5	-7	.	4
CC12CCC(=O)N1C(C(=O)Nc1ccccc1N1CCOCC1)CS2 (stereo unspecified)	.	.	-22	-2	9	.
CN(C)S(=O)(=O)c1ccc(C(=O)OCCCN=C2NS(=O)(=O)c3ccccc32)cc1	3	45*	-14	2	-3	-1
C(#Cc1ccc(C#CCN2CCCC2)cc1)CN1CCCC1	8	-2	-1	2	-8	5
O=C(Nc1cccc(S(=O)(=O)N2CCCCC2)c1)c1ccc([N+](=O)[O-])o1	-4	45*	5	11	-268	1
CN(CCOc1ccccc1)C(=O)c1cc([N+](=O)[O-])ccc1N1CCOCC1	.	.	.	.	-13	.
SMILES	BaF3 tox	APP transl inh	KLF5 inhibitor	IEC-6 tox	aSyn UTR inh	Ba/F3 V617F tox
CC(=O)c1sc2c(c1OC(=O)c1ccc(Cl)cc1Cl)c(=O)n(-c1ccccc1)c(=S)n2-c1ccccc1	2	.	9	-1	101*	5
CCOC(=O)c1[nH]c(C=O)c(C(=O)OCC)c1C	3	91*	42	-4	2	4
Cc1cc(C)c2c(n1)SCC(=O)N2CC(=O)Nc1cc(F)ccc1F	.	.	-8	4	-5	.
Cc1ccc2c(c1)sc(=NC(=O)c1cccs1)n2C	5	-220	2	12	85*	5
Cc1ccoc1C(=O)Nc1ccc(CC(=O)O)cc1	7	79*	9	3	84*	2
Cc1csc(NC(=O)CSc2nccn2C)n1	.	.	-34	-3	-32	.
Cc1ccc(/C=C2\SC(=S)N(CCCC(=O)Nc3ccccn3)C2=O)cc1	0	55*	29	0	107*	-2
O=C(NNc1c2ccccc2nc2ccccc12)c1ccc(O)cc1	65*	6	-6	4	-14	49*
CC(C)c1ccc(/C=N/Nc2ccc(C(=O)O)cc2)cc1	7	-15	32	0	85*	7
COc1cccc(CNC(=O)Cn2ncc3c(=O)oc4ccccc4c32)c1	62*	.	-15	-4	3	61*
CCOc1ccc(N2C(=O)C(CC(=O)Nc3ccccc3)N(Cc3ccccn3)C2=S)cc1 (stereo unspecified)	27*	0	33	6	4	7
CCCNC(=O)c1ccc2c(=O)c(O)c(C)[nH]c2c1	.	.	.	.	23	.
COc1ccc2nc(C)cc(N/N=C/c3ccc(F)cc3)c2c1	.	.	-17	9	93*	.
N=c1ccn(Cc2ccc(Cl)c(Cl)c2)cc1	75*	-15	2	6	30	89*
CN=c1scc(-c2ccc(F)cc2)n1/N=C/c1ccc(O)c(O)c1	36*	37	-52	12	.	98*
O=C1CC(c2ccccc2Br)c2cc3c(cc2N1)CCC3 (stereo unspecified)	5	-11	-29	-1	12	0
O=C1N/C(=C/c2ccc(Br)cc2)C(O)=C1C=NCc1ccccc1	6	59*	-16	-1	-27	-1
CC1(C)CC(=O)C(C(C2=C(O)CC(C)(C)CC2=O)c2ccc([N+](=O)[O-])cc2)C(=O)C1 (stereo unspecified)	3	6	-7	-8	-1	-1
COc1ccc(-c2nnc(NC(=O)c3ccc(S(=O)(=O)N4CCCc5ccccc54)cc3)o2)cc1	4	22	21	-1	69*	0
CCOC(=O)C[N+](C)(C)CCOC1CC2CCC1(C)C2(C)C (stereo unspecified)	30*	-32	18	0	-6	15
O=C(CSc1ccc2nnc(-c3ccccn3)n2n1)N1CCOCC1	4	59*	-16	-4	1	-4
Cc1ccc(OCC(O)CN2CC3(C)CC2CC(C)(C)C3)cc1 (stereo unspecified)	4	7	8	-2	-22	-3
COc1ccc2c(c1)cc(C(=O)N[C@@H](CCSC)C(=O)N1CCC[C@H]1C(=O)O)n2C	.	.	3	-8	-17	.
CC(C(=O)Nc1ccccc1)N(C)Cc1cccs1 (stereo unspecified)	.	.	-20	-3	1	.
CCCOc1ccccc1C1CC(=O)NC(C)=C1C(=O)OCC(C)C (stereo unspecified)	4	-11	-15	3	16	2
O=C(NC(=S)Nc1ccc(Cl)cn1)c1cc([N+](=O)[O-])ccc1N1CCOCC1	.	.	-19	-4	-3	.
Cc1ccc(Nc2c(-c3ccccn3)nc3cc(C)ccn23)cc1	0	60*	7	11	35	1
CCOC(=O)Cn1c2c(c(=N)c3ccccc31)CCC2	5	-8	-21	-2	-11	-4

Source: PubChem BioAssay
